Compound activity (PubChem BioAssay)
KCC2 mod = KCC2 (human) Cl- transport modulation | Q9H2X9 | KCC2 cells, thallium flux FluoZin-2 fluorescence | B-score of Tl+ flux slope (higher = more flux/activation; lower = inhibition) at 10 µM | hit rate 2.2% among 190,000 | AID 1456;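 active = thallium flux slope and its plate-corrected score both differing from the plate sample mean at a set confidence after two filtering rounds, in either direction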;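 note: slope of fluorescence scaled to starting intensity during 10 to 20 s after thallium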
Measles CPE = protection of cells from measles virus. Measles virus-infected cells, CPE protection, absorbance. protection (pct of control), % at 4 µM. hit rate 1.5% among 140,000; in the data active = protection mostly above about 24%, no sharp cut-off; inactive = mostly below about 26%
HSV augment = increases HSV replication in cells; HSV replication augmentation in cells, fold increase; maximum fold increase; hit rate 0.005% among 220,000; AID 1956; in the data active = maximum fold increase above about 1.5; inconclusive = no clear call, values can overlap the other calls; tested in PC3 cells
ROMK mod = modulates human ROMK potassium channel activity; P48048; Tet-inducible ROMK, thallium flux fluorescence; actives lie on both sides; B-score at 10 µM; hit rate 2% among 130,000; AID 1918;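 active = signal ratio slope over the read window, or its plate-corrected B-score, at least 3 SD from the plate mean, either direction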;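 note: B-score of the F/F0 ratio slope over 7 to 12 s after thallium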
Target sequence (P48048 whole entry, looked up): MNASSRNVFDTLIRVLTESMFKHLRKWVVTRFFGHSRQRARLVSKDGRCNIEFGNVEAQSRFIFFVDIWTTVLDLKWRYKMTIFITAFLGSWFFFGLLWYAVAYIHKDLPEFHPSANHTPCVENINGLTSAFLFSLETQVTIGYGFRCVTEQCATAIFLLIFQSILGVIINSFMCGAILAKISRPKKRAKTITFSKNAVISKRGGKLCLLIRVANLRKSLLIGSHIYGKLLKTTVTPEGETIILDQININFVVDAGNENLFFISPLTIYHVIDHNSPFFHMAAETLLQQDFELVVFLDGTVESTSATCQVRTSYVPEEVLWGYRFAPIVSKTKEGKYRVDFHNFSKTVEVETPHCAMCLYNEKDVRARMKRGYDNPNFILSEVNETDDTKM
Arbovirus inh = arbovirus infection inhibition; arbovirus infection cell-based antiviral screen; hit rate 0.37% among 200,000; inhibition, % at 10 µM; in the data active = inhibition above about 30%
KCC2 sec1 = KCC2 (human) modulation, secondary assay; shares compounds with KCC2 mod; HEK293-KCC2, thallium flux, FluoZin2 fluorescence; stronger effect = higher value; normalised thallium flux (F/F0 slope) at 10 µM; hit rate 15% among 3,700; AID 1713;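 active = thallium flux slope above the same plate's solvent-only control mean plus 3 SD; inconclusive = the two replicate wells disagree; inactive = no significant difference from solvent-only control wells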
KCC2 bumet counter = bumetanide-insensitive thallium flux in KCC2 cells with ouabain, counter-screen | HEK293-KCC2 + bumetanide/ouabain, thallium flux FluoZin2; stronger effect = higher value | shares compounds with KCC2 mod | normalized thallium flux at 10 µM | hit rate 49% among 3,700;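 active = thallium entry rate above the same plate's blocked-transporter control wells by more than 3 SD; inconclusive = the two repeat wells disagree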;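 note: raw slope of fluorescence over initial fluorescence between 10 and 20 s after thallium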
KCC2 sec2 = KCC2 (human) modulation, second secondary assay. shares compounds with KCC2 mod. HEK293-KCC2, thallium flux FluoZin2 fluorescence; actives lie on both sides; F/F0 rise rate, 10–20 s post-thallium. hit rate 23% among 3,700. normalized thallium flux at 10 µM. AID 1715;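 active = thallium flux slope more than 3 SD above or below the plate's solvent-only control mean, mostly below; inconclusive = the two repeat wells disagreed; inactive = no significant shift from solvent-only controls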;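 note: raw slope with 0.1% DMSO as baseline and bumetanide as block control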
HEK counter1 = acts in parental HEK cells, KCC2 counter-screen. thallium flux rate (normalised fluorescence) at 10 µM. shares compounds with KCC2 mod. AID 1716. hit rate 46% among 3,700. HEK293 parental cells, thallium flux FluoZin2, ouabain; baseline-ratio fluorescence slope, 10–20 s after thallium;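 active = thallium flux rate significantly above the same plate's solvent-only control wells, beyond their mean plus 3 SD; inconclusive = the two replicate wells gave conflicting results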
KCC2 retest ouab = modulates human KCC2 on retest with ouabain | shares compounds with KCC2 mod | HEK293-KCC2, thallium flux FluoZin2 fluorescence; bidirectional: low = inhibitor, high = activator | raw Tl+ flux slope (below DMSO = inhibition, above = activation) at 10 µM | hit rate 48% among 3,700 | AID 1717;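 active = thallium flux slope beyond 3 SD from same-plate DMSO control mean in most replicates, usually higher, sometimes lower; inconclusive = repeat tests gave conflicting results; inactive = no significant difference from controls in most replicates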;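 note: slope of initial-normalized fluorescence between seconds 10 and 20 after thallium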
HEK counter2 = counter-screen for KCC2 modulators: effect in parental HEK293 cells. thallium flux slope at 10 µM. thallium flux FluoZin-2 fluorescence slope. hit rate 33% among 3,700. shares compounds with KCC2 mod;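 active = thallium flux slope above the same plate's solvent-control mean plus 3 SD in both duplicate wells; inconclusive = duplicate wells that disagreed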;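 note: run without ouabain in cells lacking the KCC2 cotransporter; slope of fluorescence scaled to its starting value between 10 and 20 s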
* = called active by the depositor; i = inactive; ? = inconclusive; . = no result shown. Hits are enriched below; roughly 4% of the tested compounds scored in any of these assays.

SMILES	KCC2 mod	Measles CPE	HSV augment	ROMK mod	Arbovirus inh	KCC2 sec1	KCC2 bumet counter	KCC2 sec2	HEK counter1	KCC2 retest ouab	HEK counter2
O=C(Nc1ccc(Cl)cn1)C1CCCN1S(=O)(=O)c1ccc(Cl)cc1 (centres undefined)	.	14.1	.	0.577	-3.7	0.00821	0.00704	0.0329	?	0.0241	0.00985
COC(=O)c1sccc1-n1cccc1C(=O)C(=O)N1CCOCC1	0.134	.	i	-0.227	-1.7	.	.	.	.	.	.
CC1=C(C(=O)Nc2ccccc2)C(c2ccco2)C(C#N)=C(SCc2ccccc2)N1 (centres undefined)	.	17.7	i	-1.18	-4.4	0.00747	0.00434	0.0302	0.00777	0.0186	0.011
CCN1C(=O)/C(=C/c2ccc(C)o2)N(C)C1=S	-0.213	4.2	i	.	2.9	.	.	.	.	.	.
COC(=O)CSc1cc(SCC(=O)OC)c(C#N)c(SCC(=O)OC)c1	-3.19*	3.5	i	.	-5.1	0.00587	0.00458	0.0311	?	0.0184	0.00991
Cc1ccc(S(=O)(=O)N(C)c2ccc(C(=O)N3CCc4ccccc4C3)cc2)cc1	-4.75*	.	i	-0.328	-6.0	0.0144	0.00392	0.0236*	?	0.0126*	0.00948
COCCNC(=O)CSc1nc2cc(OC)c(OC)cc2c(=O)n1CCc1ccc(S(N)(=O)=O)cc1	1.64	.	.	0.601	19.4	.	.	.	.	.	.
O=C(NNC(=S)Nc1ccc(Br)cc1)c1ccc(N2CCOCC2)c([N+](=O)[O-])c1	-3.83*	29.7	i	0.934	-15.8	0.00931	0.00618	0.0306	?	0.0158*	0.0106
CCS(=O)(=O)c1ccc2c(c1)N(S(C)(=O)=O)CC(C(=O)NN)O2 (centres undefined)	0.449	.	i	-0.46	0.8	.	.	.	.	.	.
COc1ccc(OC)c(C(=O)c2coc3ccc(OC(C)=O)cc23)c1	.	7.8	i	0.862	-3.4	.	.	.	.	.	.
COc1ccc(C(=O)NC(=S)NCc2ccccc2)cc1	-3.04*	3.0	.	1.17	3.9	0.00711	0.00765*	0.029	0.00847	0.0195	0.0111
O=C(/C=C/c1ccc(F)cc1)NC(=S)N1CCN(c2ccccn2)CC1	21.2*	.	i	.	.	0.00758	0.0191*	0.0306	0.013*	?	0.0135*
Cc1c(Cl)cccc1NC(=S)N=Nc1c(O)n(CN2CCOCC2)c2ccccc12	47.8*	8.4	i	0.0763	-25.4	0.0162*	0.0516*	0.0322	0.0383*	0.0559*	0.0134*
CCC(CC)C(=O)Nc1cc(=O)n(C)c(=O)n1C	4.09*	6.8	i	.	-2.0	0.00618	0.00485	0.028	0.00779	0.0188	0.011
CCOC(=O)N1CCN(C(=S)NC(=O)C23CC4CC(CC(C4)C2)C3)CC1	5.91*	.	i	0.0383	19.2	0.0104	0.0297*	0.0369	0.0118*	?	0.0111
CC1CCCN(C(=O)CCCn2c(=S)[nH]c3ccccc3c2=O)C1 (centres undefined)	3.15*	8.2	i	-0.00874	1.6	0.00697	0.00992*	0.0319	0.00985*	?	0.0118*
Cc1ccc(/C=N\Nc2nc3ccc(Cl)cc3[nH]2)o1	4.76*	25.6	i	-0.098	-7.1	0.00712	0.0043	0.0308	?	0.0189	0.0115
CC1Cc2ccccc2N1C(=O)c1ccc(N2CCCC2)c([N+](=O)[O-])c1 (centres undefined)	-6.53*	19.3	i	.	-5.5	0.00681	0.00467	0.0197*	0.00712	0.0126*	0.0104
CCOc1ccc(NCc2nnc(SCC(=O)Nc3nc(-c4ccccc4)cs3)n2-c2ccccc2)cc1	0.525	19.6	i	0.00638	-26.6	.	.	.	.	.	.
O=C(c1ccc(CSc2nc3ccncc3[nH]2)cc1)N1CCCCCC1	0.413	.	i	.	.	.	.	.	.	.	.
CC(C)c1ccc(/C=N/n2cnnc2)cc1	-1.31	.	i	-0.0461	.	.	.	.	.	.	.
C/C(=N\Nc1nc(N2CCCCC2)nc(N2CCOCC2)n1)c1ccccc1O	-0.0886	.	i	-0.0459	-17.7	.	.	.	.	.	.
COC(=O)c1sc(NC(=O)c2ccc(Cn3cc(Cl)cn3)o2)c(C#N)c1C	.	5.8	i	-0.114	8.4	0.00804	0.007	0.0294	0.00636	0.0419*	0.0104
